From PubChem BioAssay
Most compounds without a hit are left out; they make up all but 3.4% or so of the library.
NF-kB expr up: activators of NF-kB expression in neurons, primary screen, cell-based, HTS; human neuronal cells, NF-kB reporter expression; active compounds read high; fold change at 12.5 µM; hit rate 1.6% among 190,000; in the data active = fold change above about 3.3
hgDAF12 agonist: H. glycines DAF-12 receptor agonists, primary screen, cell-based, luminescence, HEK293, GAL4 fusion, UAS-luciferase; Nuclear hormone receptor DAF-12 (Heterodera glycines), GAL4 fusion; HEK293 GAL4-hgDAF12 UAS-luciferase reporter, agonist luminescence; normalized to butyrate control; activation, % at 6.8 µM; hit rate 1.8% among 370,000; AID 687014, 2013;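 active = activation above a cutoff set at the mean of all screened compounds plus 3 SD, cut at about 10% in these data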;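 also: 0% = DMSO wells and 100% = sodium butyrate wells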
hcDAF12 agonist: H. contortus DAF-12 nuclear receptor activators, primary screen, cell-based, luminescence, HEK293, lit1-tk-luc reporter | HEK293 hcDAF-12 lit1-tk-luc reporter; 0% DMSO, 100% Δ7-dafachronic acid | activation, % at 6.8 µM | hit rate 1.4% among 370,000;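 active = activation above the mean of all tested compounds plus 3 SD, cut at about 5.5% in these data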;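 also: 100% = response to 3 µM Δ7-dafachronic acid high control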
ssDAF-12 act: S. stercoralis DAF-12 nuclear receptor activators, primary screen, cell-based, luminescence, HEK293, GRIP1 co-expression, lit1-tk-luc; HEK293 ssDAF-12/GRIP1 lit1-tk-luc reporter; % of 3 µM dafachronic acid response; hit rate 1% among 370,000; AID 652126, 2013; Nuclear hormone receptor DAF-12 (Strongyloides stercoralis); activation, % at 6.8 µM;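 active = activation above the mean over all tested compounds plus 3 SD, cut at about 0.9% in these data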;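 also: 0% = DMSO-only wells and 100% = 3 µM delta7-dafachronic acid wells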
APP 5'UTR act: activators of APP 5'UTR luciferase reporter, primary screen, SH-SY5Y cells. AID 1276, 2008. activation, % at 2 µM. SH-SY5Y APP 5'UTR luciferase reporter, luminescence; zero percent = DMSO vehicle wells. hit rate 1% among 190,000;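 active = activation above a set limit, based on mean plus 3 SD of controls, cut at about 140% in these data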
* hit, by the source's call; · = not tested or not shown.

SMILES | NF-kB expr up | hgDAF12 agonist | hcDAF12 agonist | ssDAF-12 act | APP 5'UTR act
CC(C)NC(=O)CNc1ccc(C(F)(F)F)cc1[N+](=O)[O-] | 0.94 | 0 | 0 | -1 | -9
C=CCOc1cccc(/C=N/NC(=O)CN(c2cc(Cl)ccc2OC)S(=O)(=O)c2ccc(C)c([N+](=O)[O-])c2)c1 | 0.9 | 0 | 1 | 1.0* | 8
S=C(c1ccc(-c2ccc(Br)cc2)o1)N1CCCCC1 | 5.6* | 10 | 1 | -1 | 159*
c1ccc(COc2ccc(OCCCn3cncn3)cc2)cc1 | 5.3* | 10 | 5 | 0 | 136*
Cc1ccccc1C(=O)O/N=C1\CCS(=O)(=O)c2sccc21 | 5.8* | 2 | -1 | -1 | 0
Cc1ccnc(NC(=O)CNC(=O)Cc2cccc3ccccc23)c1 | · | 9 | 2 | 1.3* | ·
COc1ccc(-c2nnc3ccc(SCC(=O)Nc4nc5ccccc5s4)nn23)cc1OC | 0.35 | 11* | 0 | -1 | -13
C=CCNC(=O)CN(C(=O)c1ccncn1)c1cccc(Br)c1 | · | -3 | -3 | -1 | ·
Cc1cccc(N=C2NN=C(c3ccc4c(c3)OCCO4)CS2)c1 | 0.94 | 9 | 2 | 0 | 140*
Cc1ccc(S(=O)(=O)N2CCCCC2)cc1NC(=O)Cc1c[nH]c2ccccc12 | 0.83 | -1 | 5.8* | 0 | -9
O=C(Cc1ccccc1[N+](=O)[O-])NCc1ccc(Cl)cc1 | 1.9 | 4 | 3 | 1.2* | 36
O=C(c1ccco1)N1CCN(C(=O)N2c3ccccc3Sc3ccccc32)CC1 | 4.7* | -2 | -1 | -1 | -93
O=S1(=O)c2ccc(N3CC[C@@H](O)C3)cc2O[C@@H]2CCN1C2 | · | 0 | -2 | -1 | ·
O=C(N/N=C\c1cc2c(cc1Cl)OCO2)c1cccs1 | · | 13* | 4 | 0 | ·
Cc1ccc(CC2CC(=O)N(Cc3ccco3)C2=O)cc1 (stereo not drawn) | 4.3* | 1 | 0 | -1 | 106
Nc1nc(-c2ccccc2)c(-c2ccccc2)s1 | 1 | -3 | -1 | -1 | -1
C/C(=N\NC(=O)c1ccccc1)c1ccc(NC(=O)c2cccs2)cc1 | 1.3 | 0 | 0 | -2 | 79
C=CCn1c(COc2ccc(Cl)cc2)nnc1SCC(=O)c1ccccc1 | · | -1 | -1 | -3 | ·
Cc1nc2cc(NC(=O)N3c4ccccc4CC3C)ccc2o1 (stereo not drawn) | 1.4 | 6 | 6.0* | 1.2* | 95
Cc1cc(OC[C@@H](O)CN2CCC(C(O)(c3ccccc3)c3ccccc3)CC2)ccc1Br | · | -2 | 0 | -1 | ·
Cc1ccc2nc(C3CCCCC3)c(CC(C)(C)C)n2c1 | · | -1 | 0 | 0 | ·
CCCc1ccc2oc(C(=O)NCc3nnc(C)o3)c(C)c2c1 | · | 12* | 6.2* | 0 | ·
Cc1ccccc1N=Nc1ccc(O)c2ncccc12 | 0.92 | -5 | 0 | -1 | -77
O=C(CSc1cn[nH]n1)Nc1nc2ccccc2s1 | · | 5 | 6.0* | 0 | ·
C/C(=N\N1C(=O)c2ccccc2NC1c1ccco1)c1ccccc1O (stereo not drawn) | 6.6* | 9 | 1 | 0 | 56
SMILES | NF-kB expr up | hgDAF12 agonist | hcDAF12 agonist | ssDAF-12 act | APP 5'UTR act
C[C@@H]1CCN(C2CC2)S(=O)(=O)c2c(cccc2N2CCC[C@H]2C)O1 | · | -2 | -2 | -1 | ·
O=C(O)/C=C/c1ccc(O)c(O)c1 | 1 | 1 | 0 | -1 | -13
CCOc1ccc(NC(=O)N(C2CCCCC2)C(C)c2ccncc2)cc1 (stereo not drawn) | 0.97 | 1 | 3 | 1.6* | 14
CC(C)CNC(=O)OCc1cn(Cc2ccc(F)cc2F)nn1 | · | 2 | -1 | -1 | ·
O=C(O[C@H]1CC[C@@]23CCCN2C(=O)CCC[C@H]3C1)N1CCN(c2ccccc2)CC1 | · | -2 | -1 | -2 | ·
Cc1ccc2nc(SC(C)C(=O)N3CCCCC3)[nH]c2c1 (stereo not drawn) | 1.1 | 4 | 1 | 1.8* | 2
Cc1nc2nc(-c3ccc(Cl)cc3)cn2nc1C | 3.3* | 10 | 5 | 0 | 85
Cn1c(O)c(N=NC(=O)c2cc(-c3cccs3)nc3ccccc23)c2ccccc21 | 1.2 | 0 | 2 | 0 | -2
Cc1ccc2nc(-c3ccc(Cl)cc3)c(Cc3cccc(F)c3)n2c1 | · | 8 | 0 | 0 | ·
CC(=O)c1ccc(OCc2cc(C(=O)N(C)Cc3ccon3)no2)cc1 | · | -1 | -1 | -1 | ·
C/C(=N\Nc1nc2ccccc2nc1C)c1ccccc1O | · | -1 | -1 | -1 | ·
CCc1nc(Sc2nc(C)cc(C)n2)c2oc3ccccc3c2n1 | 4.3* | -7 | -2 | -1 | ·
Cn1c(=O)cc(OCCCC(=O)Nc2cc(C(F)(F)F)ccn2)c2ccccc21 | · | -11 | -5 | -3 | ·
O=C(NCC(c1ccccc1)c1ccccc1)[C@H](Cc1ccccc1)NC1(C(=O)NC2CCCCC2)CCCCCC1 | · | -1 | -3 | -2 | ·
COc1ccc(Nc2nc(N)nc(CSC(=S)N3CCCCC3)n2)cc1 | 1.5 | 8 | 0 | -1 | 13
COC(=O)[C@]12C[C@H](CC(=O)NCc3cccs3)C(=O)N(Cc3cccc4ccccc34)C1=C[C@H](COCc1ccccc1)O[C@@H]2C | · | 0 | 1 | -1 | ·
CC(=O)N1C(=O)c2cccc3cccc(c23)C(=O)N1C(C)=O | 0.83 | · | · | · | 17
COc1ccccc1C(=O)NC(=Nc1nc2ccccc2o1)NC(=O)c1ccccc1OC | 0.48 | 1 | 5.9* | 0 | 2
CCN(CC)CCNC(=O)c1cc2c(-c3ccc(Cl)cc3)nn(C)c2s1 | 0.78 | 3 | 9.7* | 0 | -9
O=C(O)C/C(=C\c1ccc(Cl)cc1)c1nc2ccccc2o1 | 0.82 | 3 | 2 | -1 | 2
COc1cc(-n2nnnc2SC)c(OC)cc1Cl | 3.6* | -4 | -1 | -2 | -6
C[N+]1(CCC(=O)c2ccccc2)CCCCC1 | 1.1 | -3 | -1 | 1.7* | -7
Cc1ccc2c(c1)sc1nc(=O)n(-c3ccccc3)c(=O)n12 | · | 12* | 2 | -1 | ·
Cc1ccc(C(=O)NCC(=O)Nc2ccc3c(c2)CCC3)cc1 | · | 4 | 3 | -1 | ·
O=C(O)CC1COc2ccccc2N1C(=O)c1ccccc1Cl (stereo not drawn) | 1.3 | -2 | -2 | 1.5* | -3
SMILES | NF-kB expr up | hgDAF12 agonist | hcDAF12 agonist | ssDAF-12 act | APP 5'UTR act
COC(=O)C1CN(Cc2cn(Cc3ccccc3)nn2)CCS(=O)(=O)N1Cc1ccccc1 (stereo not drawn) | · | -1 | -3 | -2 | ·
COc1cccc2cc(C(=O)N3CCCc4ccccc43)oc12 | · | 3 | -4 | -1 | ·
CCCCc1nc2cc(C(=O)N3CCCCC3C(=O)OC)ccc2o1 (stereo not drawn) | · | 12* | -1 | 0 | ·
Cn1c(N)c(C(=O)/C=C/c2ccccc2)c(=O)[nH]c1=O | · | 9 | 3 | 1.1* | ·
O=S(=O)(Nc1cccc(-c2ccc(N3CCCCCC3)nn2)c1)c1ccc(F)cc1 | · | 4 | 4 | 0 | ·
CCCn1c(/N=C/c2ccccc2O)nc2ccccc21 | 1.4 | 0 | -2 | -1 | -8
